A selection: hits, their analogues and other compounds. The true share with any hit is near 11%.
3T3 cytotox = kills NIH 3T3 cells; NIH 3T3 viability, CellTiter-Glo ATP luminescence, 48-72 h; Potency, µM (series often up to 96.7 µM), for inactives: at the highest dose activity change, negative = cytotoxicity, usual class: inhibitors; hit rate 4.3% among 94,000; AID 1345082; also: % is scaled to controls: 0 for no effect and ±100 for the full control effect; nearly all actives have a fitted effect of over 55% in size
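Cytotoxicity was measured by CellTiter-Glo ATP luminescence after 48 or 72 h compound exposure at 37 °C. Mouse NIH 3T3 fibroblasts were seeded at 400 cells/well and dosed by 23 nL pin transfer.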
HEK cytotox = HEK 293 cell cytotoxicity; HEK 293 viability, ATP luminescence (CellTiter-Glo), 48-72 h; Potency, µM (titrated, usually from 115 µM), inactives show at the highest dose activity change, negative = cytotoxicity, actives largely listed as inhibitors; hit rate 6.6% among 94,000; also: % is scaled to controls: 0 for no effect and ±100 for the full control effect; nearly all actives have a fitted effect of over 60% in size
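250 HEK 293 cells/well; compound by pintool; incubated 48 or 72 hr at 37 degree Celsius; CellTiter-Glo added, 10 min RT, luminescence imaged.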
hNpr1 antagonist = antagonists of human natriuretic peptide receptor Npr1; P16066; HEK293 hNpr1 GloSensor cGMP, ANP-stimulated luminescence; Potency, µM (series often up to 46.3 µM), for the others: top-dose activity change, negative = inhibition, hits mostly inhibitors; hit rate 1.6% among 76,000; calls by dose curve; also: % is scaled to controls: 0 for no effect and ±100 for the full control effect; nearly all actives have a fitted effect of over 60% in size
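Compound pre-incubated 30 min at room temperature on GloSensor-loaded HEK293 cells stably carrying hNpr1 and the pGS-40F cGMP biosensor. Stimulation uses hNppA at 0.1 nM final; luminescence is taken at baseline and 20 min post-agonist.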
FLuc inh-1 = blocks purified firefly luciferase enzyme activity; P08659; purified P. pyralis luciferase, luminescence, biochemical; Potency, µM (titrated, usually from 115 µM), usual class: inhibitors; hit rate 2.5% among 76,000; AID 1347043; also: % is scaled to controls: 0 for no effect and ±100 for the full control effect; nearly all actives have a fitted effect of over 65% in size
Target sequence (P08659 whole entry, looked up): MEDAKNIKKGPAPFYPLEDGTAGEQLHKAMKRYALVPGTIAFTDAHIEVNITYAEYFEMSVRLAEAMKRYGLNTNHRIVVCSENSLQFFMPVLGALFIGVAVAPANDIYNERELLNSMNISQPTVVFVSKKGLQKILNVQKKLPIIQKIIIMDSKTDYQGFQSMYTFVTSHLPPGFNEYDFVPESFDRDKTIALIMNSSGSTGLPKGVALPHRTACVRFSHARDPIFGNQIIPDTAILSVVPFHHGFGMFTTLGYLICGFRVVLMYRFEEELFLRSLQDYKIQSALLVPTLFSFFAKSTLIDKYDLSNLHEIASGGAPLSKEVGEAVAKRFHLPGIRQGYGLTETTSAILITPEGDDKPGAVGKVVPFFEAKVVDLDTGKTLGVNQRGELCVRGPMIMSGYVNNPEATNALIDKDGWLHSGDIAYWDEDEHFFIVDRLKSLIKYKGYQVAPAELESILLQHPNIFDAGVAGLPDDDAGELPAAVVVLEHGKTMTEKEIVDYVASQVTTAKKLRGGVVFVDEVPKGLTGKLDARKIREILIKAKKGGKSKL
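Luminescence read by CCD imager after adding enzyme (10nM final) to wells holding compound, titrated in qHTS. Substrates 10uM each D-luciferin and ATP; buffer 50mM Tris acetate pH 7.5, 10mM Mg acetate, Tween-20, BSA.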
FLuc SDR -ATP = firefly luciferase binding stabilization, ATP absent; hit rate 7.8% among 1,300; Purified FLuc-C-HiBiT, Nano-Glo HiBiT luminescence, no ATP; AID 1963318; Potency, µM (titrated, usually from 32.7 µM), for inactives: at the highest dose activation (signal gain), actives largely listed as activators; shares compounds with FLuc inh-1; also: nearly all actives have a fitted effect of over 55% in size
FLuc SDR ATP = binders stabilizing firefly luciferase, plus ATP. shares compounds with FLuc inh-1. purified FLuc-C-HiBiT + ATP, HiBiT complementation luminescence. Potency, µM (titrated, usually from 32.7 µM), for inactives: top-dose activation (gain of signal), hits mostly activators. hit rate 8.7% among 1,300;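 also: signal reports ligand binding via conformational change of the enzyme rather than luciferase catalysis; % of control where 0% means no effect; nearly all actives have a fitted effect of over 55% in size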
FLuc inh-2 = blocks firefly luciferase enzymatic activity; purified FLuc-C-HiBiT enzyme, luciferin luminescence; Potency, µM (highest dose often 32.7 µM), for the others: top-dose activity change, negative = inhibition, hits mostly inhibitors; shares compounds with FLuc inh-1; hit rate 42% among 1,300; also: % is scaled to controls: 0 for no effect and ±100 for the full control effect; nearly all actives have a fitted effect of over 70% in size
Active calls of the source: *; i = inactive; ? = inconclusive; / = not tested or not shown; [ ] = dose if it differs, or a comment. Unless noted, calls follow the shape of the dose curve; as a rule, active = well fitted curve in the direction sought with a large enough effect; inconclusive = small, poorly fitted or top-dose-only effect, or another doubt; inactive = no such curve, though single readings can be large; an effect the other way counts as inactive or inconclusive. Potency is read from the fitted curve at half-maximal effect.

SMILES	3T3 cytotox	HEK cytotox	hNpr1 antagonist	FLuc inh-1	FLuc SDR -ATP	FLuc SDR ATP	FLuc inh-2
O=C(c1ccc2nnc(-c3ccc(Cl)cc3Cl)n2c1)N1CCOCC1	-7%	i	/	/	/	/	/
O=C(Nc1ccc(-c2nc3ccccc3s2)c(O)c1)c1ccc(Br)cc1	/	/	/	/	15%	10%	5%
Nc1ccc(-c2nc3ccccc3s2)cc1	/	/	/	/	?	?	1.8µM*
COC(=O)[C@@H]1C[C@H](NC(=O)c2ccc(Oc3ccccc3)cc2)CN1C	-22%	-26%	-1%	14µM*	16%	12%	?
CC(C)CC(C)NC(=O)c1ccc(Cn2ccn3nc4c(c3c2=O)CCCC4)cc1 (stereo not given)	?	?	0%	i	/	/	/
Cn1cnc(S(=O)(=O)N2CCC(OCc3noc(C4CCCO4)n3)CC2)c1 (stereo not given)	0%	-5%	/	/	/	/	/
Cc1ccc(NC(=O)N2CCC(CCNC(=O)C3CC3)CC2)cc1F	-17%	-12%	-14%	11µM*	?	?	?
COc1ccccc1-c1nc2cc(NC(=O)c3ccccc3Cl)ccc2o1	/	/	/	/	16%	13%	?
CC(=O)NCCC1CCN(C(=O)Nc2ccc(C)cc2)CC1	3%	10%	-21%	8.9µM*	?	?	?
CCC(=O)Nc1ccc(C2(C(=O)N3CCC(N4CCCCC4)CC3)CCCCC2)cc1	-17%	-25%	-2%	i	/	/	/
Cc1ccc(C(=O)N2CCC(Cc3nc(-c4ccccc4)n[nH]3)CC2)cn1	-26%	-13%	/	/	/	/	/
O=C(Nc1c(C(=O)Nc2ccc(F)cc2)oc2ccccc12)c1cc2ccccc2o1	/	/	/	/	22%	14%	7.9µM*
c1ccc2sc(-c3cc4c(c(OC5CCOC5)c3)OCCN(Cc3cccn3-c3nccs3)C4)nc2c1 (stereo not given)	/	/	/	/	14%	11%	-3%
CCOC(=O)c1ccc(NC(=O)N2Cc3[nH]cnc3C[C@H]2c2nc(-c3cccc(C)c3)no2)cc1	?	?	-30%	?	/	/	/
CCn1cnnc1CC1CCN(C(=O)C2CC2)CC1	-8%	-4%	3%	i	/	/	/
Cc1ccc(CN2CCC(CN(C)C(=O)c3ccc(C4CCCN4)s3)CC2)o1 (stereo not given)	?	?	3%	i	/	/	/
Cc1cc(F)ccc1OC1(C(=O)O)CCN(c2ncnc3nc[nH]c23)CC1	5%	i	4%	i	10%	7%	3%
CC1CCCN(c2ncnc3c2cnn3-c2cccc(Cl)c2)C1 (stereo not given)	/	/	/	/	11µM*	?	0.79µM*
CCc1ccc(NC(=O)N2CCCC(c3noc(COc4ccccc4)n3)C2)cc1 (stereo not given)	?	?	?	1.4µM*	?	?	2.8µM*
Cc1noc(C)c1-c1cc2c(cc(C)n2C)c(NC2CCN(C)CC2)n1	?	?	-2%[70.6 µM]	i	/	/	/
Cc1ccc(NC(=O)Nc2ccc(C)n(CC(=O)Nc3ccc(C)cc3C)c2=O)cc1	2%	-5%	-3%	?	/	/	/
COC(=O)N1CCCC(C(=O)N2CCCC(c3nc4ncccc4[nH]3)C2)C1 (stereo not given)	-7%	i	/	/	/	/	/
COC1CCOC2(CCN(C(=O)CCCc3ccccc3)CC2)C1 (stereo not given)	-5%	-19%	-10%	6.3µM*	18%	?	?
CCOc1nccn2c(-c3ccc(CN4CCN(C(C)=O)CC4)cc3)cnc12	?	-25%[172 µM]	0%[70.6 µM]	?	/	/	/
O=C(c1ccccc1F)N1CCCC(c2nnnn2-c2ccccc2)C1 (stereo not given)	-11%	3%	/	/	/	/	/
SMILES	3T3 cytotox	HEK cytotox	hNpr1 antagonist	FLuc inh-1	FLuc SDR -ATP	FLuc SDR ATP	FLuc inh-2
C=CCN1C[C@H]2COc3cc(OC)ccc3[C@H]2N(C(=O)c2ccccc2)CCC1=O	?	-24%	/	/	/	/	/
C=CCN(C)C(=O)[C@@H](C)C1CC[C@@]2(C)Cc3sc(NC(=O)CN(C)C)nc3[C@@H](C)[C@@H]2[C@H]1O (stereo not given in full)	-27%	-21%	-19%	13µM*	13%	13%	-13%
CNC(=O)CCn1ncc2cc(OC3CCc4cccc(-c5ccccc5)c43)ccc21 (stereo not given)	?	?	-24%[70.6 µM]	i	/	/	/
O=C1NCc2ccccc2CC12CCN(CC1CC=CCC1)CC2 (stereo not given)	-2%	-21%	/	/	/	/	/
COc1ccccc1-c1cc(C(=O)NCc2cccnc2)nn2cnnc12	-29%	-13%	/	/	/	/	/
c1ccc(CCCc2noc(-c3ccc(NCc4ccccn4)nc3)n2)cc1	-18%	?	?	13µM*	10%	8%	-10%
Cc1cccc(OCC(=O)N[C@@H]2CN(c3ncccn3)C[C@H]2CN(C)C)c1	-12%	-2%	-3%	i	/	/	/
COc1ccc(NC(=O)N[C@@H]2C=C[C@@H](c3c(C)nn(-c4ccc(C(C)C)cc4)c3C)C2)cc1	?	?	-27%	7.9µM*	14%	13%	-11%
COC[C@@H]1OCCN(C(=O)NCc2ccc(C)cc2)[C@H]1c1ccccc1	-15%	-5%	/	/	/	/	/
O=C(Cc1cccc(Cl)c1)N1CCCC(C(=O)N2CCC(c3nc4ncccc4[nH]3)CC2)C1 (stereo not given)	-16%	?	/	/	/	/	/
COc1ccc(-c2cccc(C(=O)N3CCC(NC(=O)Nc4ccccc4)CC3)c2)nn1	-26%	-21%	/	/	/	/	/
COc1ccc(C(=O)COC(=O)CCCC(=O)Nc2ccc(C(C)=O)cc2)cc1	/	/	/	/	29%	19%	?
CCc1nc2c(c(-c3ccc(Cl)cc3)n1)CCN(C(=O)c1ccc(C(F)(F)F)cc1)CC2	?	?	0%	i	/	/	/
O=C(NC1CCCCCC1)C1CCN(C(=O)c2ncn3c2COC(c2ccc(F)cc2)C3)CC1 (stereo not given)	i	4%	-6%	i	/	/	/
CNC(=O)CN1CCCC(N2CCN(c3cccc(C(F)(F)F)c3)CC2)C1 (stereo not given)	-32%	-19%	2%	i	/	/	/
Cc1noc(C)c1-c1cnc(Nc2ccncc2)c2c1CCO2	?	?	-1%[70.6 µM]	i	/	/	/
CCN1CCN(c2csc3ccc(Cl)cc3c2=O)CC1	/	/	/	/	21%	15%	?
CNC(=O)c1cccc2c1CCN2C(=O)Nc1ccc(C)cc1	?	-26%	6.3µM*	0.4µM*	11µM*	0.44µM*	0.35µM*
CC(C)n1cc(CN2CCC(CO)(Cc3ccccc3Cl)CC2)cn1	1%	-19%	-1%	i	/	/	/
COc1cccc2cc(C(=O)Nc3ccc(CC(=O)O)cc3)c(=O)oc12	/	/	/	/	2.5µM*	1.8µM*	3.1µM*
CCOC(=O)N1CCc2c(sc(NCc3ccc(OCC)cc3)c2C(=O)Nc2ccc(OC)cc2OC)C1	/	/	/	/	13%	?	3.9µM*

Compound activity: PubChem, National Center for Advancing Translational Sciences (NCATS)
